HCV inhibitor: HCV inhibition; Huh7.5.1 HCVcc-Cre infection, luciferase reporter, 44 h; Potency, µM (highest dose often 41.8 µM), usual class: inhibitors; 340,000 tested, 3.4% active; AID 651820; active = well fitted inhibition curve with a large enough effect; inconclusive = small, poorly fitted or top-dose-only effect, or another doubt; inactive = no such curve, though single readings can be large or run the other way
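Luciferase read-out (15 sec integration) after a 15 min room-temperature substrate step quantifies HCVcc-Cre infection. Cells, 1,000 per well, had compound added 4 h post-plating, then virus at ~0.5 moi, and were cultured 44 h.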
HCMV inh: inhibitors of human cytomegalovirus; HFF cells, HCMV-luciferase reporter, 72 h; stronger effect = lower value; 410,000 tested, 4.5% active; activity change, negative = inhibition, % at 57.5 µM; AID 1259415; in the data active = activity change below about -60%; inconclusive = no clear call, values can overlap the other calls; inactive = above about -39%
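Screen run at 2 compound doses on HFFs infected with reporter HCMV, MOI 1 PFU/cell. Luciferase activity from cell lysates at 72 h post infection gave inhibition relative to buffer-only and Salinomycin wells.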
FMDV inh: blocks foot and mouth disease virus; FMDV antiviral cell-based qHTS; Potency, µM (top dose mostly 57.9 µM), actives largely listed as inhibitors; 410,000 tested, 1.2% active; calls by dose curve; tested in HEK293T cells; note: read-out not given here; nearly all actives have a fitted effect of over 45% in size
Lassa entry inh: blocks Lassa virus binding to or entry into cells; Lassa virus pseudotype entry inhibition, cell reporter; Potency, µM (series often up to 37.9 µM), hits mostly inhibitors; 300,000 tested, 1.2% active; AID 540256; calls by dose curve; tested in HEK293 cells; note: nearly all actives have a fitted effect of over 50% in size
Marburg entry inh: inhibitors of Marburg virus binding or cell entry; Marburg virus pseudotyped entry inhibition, cell reporter; Potency, µM (doses to about 37.8 µM), hits mostly inhibitors; 300,000 tested, 1.8% active; AID 540276; calls by dose curve; tested in HEK293 cells
A number is an active result; i = inactive; ? = inconclusive; nt = not tested or not shown; + = active, no number; ! = not confirmed by another sample. Sampled rows, rich in hits. Any-hit rate of the full collection: about 7.9%.

SMILES	HCV inhibitor	HCMV inh	FMDV inh	Lassa entry inh	Marburg entry inh
COc1cc(/C=C2\C(=O)ON=C2c2ccccc2)cc(Cl)c1O	i	i	7.1µM	i	i
Cc1ccc2nc(NC(=O)C3CCN(S(=O)(=O)c4cccs4)CC3)sc2c1	13µM	-94	?	10µM	?
CCc1cc(Cn2nc(-c3ccccc3)cc2C(=O)NCc2cccc(C(F)(F)F)c2)on1	?	i	i	nt	nt
Clc1cccc(Cl)c1Cn1cnc(=NCc2ccco2)c2[nH]cnc21	i	-71	i	i	?
COc1c(O[C@@H]2O[C@H](CO)[C@@H](O)[C@H](O)[C@H]2O)cc2c(c1OC)-c1ccc(SC)c(=O)cc1C(NC(C)=O)CC2 (stereo partly drawn)	i	i	i	nt	nt
CC(C)Oc1ccc(CN2CCC2(C)C(=O)Nc2cccc3cccnc23)cc1 (stereo not drawn)	nt	-78	i	nt	nt
COc1ccc(C=CN(CCc2ccc(OC)c(OC)c2)C(=O)c2ccccn2)cc1	nt	nt	nt	nt	i
CCOc1ccccc1CNS(=O)(=O)c1ccc(-c2cnc(C3CC3)o2)cc1	?	-69.0	?	?	nt
CCCN(CCC)CCCNC(=S)Nc1ccc2nc(N3CCCC3)cc(C)c2c1	10µM	-81	i	nt	nt
Cc1cc(F)ccc1N1CCC(N2CCN(C(C)C)C(CCO)C2)CC1 (stereo not drawn)	?	i	i	i	?
CC1CCN(c2ccccc2NC(=O)c2ccc([N+](=O)[O-])o2)CC1	i	i	i	nt	i
CC(=O)Nc1ccc(OCCOc2ccc(NC(C)=O)cc2)cc1	i	i	i	nt	nt
COC(=O)c1ccccc1-c1cc(C)cc2c1OC(CNC(=O)c1occc1C)C2 (stereo not drawn)	nt	nt	i	nt	nt
O=C(C1=NC2=C(CCCC2)CC1)C1CCCCN1 (stereo not drawn)	nt	nt	nt	nt	i
Cc1cc2c(c(-c3nc4ccccc4s3)c1)OC(CNC(=O)CCc1cccnc1)C2 (stereo not drawn)	nt	nt	i	nt	nt
CCC1(C2CCN(Cc3ccc(C)s3)CC2)NC(=O)N(CC2COc3ccccc3O2)C1=O (stereo not drawn)	nt	nt	i	nt	nt
CC(C)(C)OC(=O)C[C@@H]1C/C=C\C[C@H](CC(=O)N(CCO)Cc2ccccc2)C(=O)NC[C@H](c2ccccc2)OC1=O	i	i	i	nt	nt
CCOc1ccc(NC(=O)Cc2cccc3ccccc23)c([N+](=O)[O-])c1	i	-74	i	i	i
c1ccc(C2=Nn3c(nnc3-c3ccncc3)SC2)cc1	i	-73.2	i	i	?
O=C(Nc1ccccc1O)c1ccc2c(c1)C(=O)N(N1C(=O)c3ccccc3C1=O)C2=O	i	i	?	i	?
Cc1ccc(Cl)cc1N1CCN(C(=O)CN(C2CCCCC2)S(C)(=O)=O)CC1	?	i	14.1µM	i	?
CCOC(=O)c1cc(NC(=O)c2ccc(OC)cc2)c(=O)n2c1oc1ccc(Cl)cc12	nt	i	i	i	i
CC(=O)N(Cc1ccc(F)cc1)c1cccc(C)c1C	i	?	i	i	i
CCOC(=O)C1=C(O)/C(=C/c2cn(CC(=O)N3CCCC3)c3ccccc23)SC1=Nc1ccccc1	11µM	nt	8.9µM	i	?
CNC(=S)N/N=C/c1cn(CCOc2cccc(OC)c2)c2ccccc12	10µM	i	i	?	?
SMILES	HCV inhibitor	HCMV inh	FMDV inh	Lassa entry inh	Marburg entry inh
COc1cc(NC(=O)Nc2ccccc2OC)c(OC)cc1NC(=O)CN1CCCCC1	2.2µM	i	i	i	?
COc1ccc(/C(C)=N/NC(=O)CNC(=O)C(c2ccccc2)c2ccccc2)c(OC)c1	?	i	i	?	?
CCOC(=O)Cc1csc(N/N=C/c2cccc([N+](=O)[O-])c2)n1	?	i	i	i	i
O=C1C(Cl)=C(Nc2ccccc2)C(=O)c2ccccc21	?	i	39.8µM	?	?
Cc1ccc(NC(=O)c2ccc3c(=O)n4c(nc3c2)CCCCC4)cc1F	10µM	i	i	i	?
COc1ccc(CC(=O)OCC(=O)NC2CCCCC2)cc1OC	i	i	i	i	i
Cc1cc(=O)n2nc(N3CCCC(C(=O)NCCCN4CC(C)CC(C)C4)C3)sc2n1 (stereo not drawn)	i	?	i	nt	nt
CCc1ccccc1NC(=O)c1ccc(F)c(S(=O)(=O)N2CCN(c3ccccc3OC)CC2)c1	nt	-62	?	?	nt
COC(=O)Cc1[nH]n(-c2nc3ccccc3s2)c(=O)c1C(C)=Nc1ccc(Cl)cc1	i	i	1µM	nt	nt
Cc1ccc(NC(=O)COc2cccc(Oc3ccccc3)c2)cc1S(=O)(=O)N1CCOCC1	3.16µM	i	i	?	?
O=C(NCc1ccccc1)C1=CN2CCN(Cc3cccc(Cl)c3)C(=O)N=C2O1	nt	i	nt	nt	nt
COc1cc(=O)n2c(c1C(=O)NC(C)c1ccco1)CCN(Cc1cc(C)ccc1C)CC2 (stereo not drawn)	nt	nt	i	nt	nt
c1ccc(-c2nc(-c3ccncc3)no2)cc1	i	i	i	i	i
Cc1cccc(NC(=O)C(CC(C)C)NC(=O)C2CCC(C)CC2)n1 (stereo not drawn)	i	i	i	nt	nt
Cc1ccc(NC(=O)c2cc(C(=O)c3cc(Cl)ccc3O)cn(-c3ccc(C)cc3)c2=O)cc1	?	-70	i	?	?
COC(=O)C(Cc1cc(Br)c(OC)c(Br)c1O)=NO	nt	nt	nt	nt	i
O=C(Nc1nccs1)c1ccc(COc2ccc(F)cc2)o1	?	i	i	i	i
Cc1nc(-c2ccccn2)nc(N(C)c2ccccc2)c1Cl	10µM	-61	i	nt	nt
Cc1ccc(S(=O)(=O)N(CC(=O)N/N=C\c2cccs2)c2cccc3cccnc23)cc1	?	-62.6	i	?	i
CCOC(=O)Cc1csc(NC(=O)c2ccc(C)c(S(=O)(=O)N3CCOCC3)c2)n1	?	i	32µM	nt	nt
O=C(/C=C/c1ccc2ccccc2n1)N1CCN(c2ccccc2)CC1	i	i	i	i	?
CC1(C)[C@H]2CC=C(CN3CCC(N4CCC(C(=O)N5CCCC5)CC4)CC3)[C@@H]1C2	32µM	i	i	i	i
CSc1nc(N)nc(SCCS(=O)(=O)c2ccc(Cl)cc2)c1C#N	10µM	i	?	i	?
Oc1ccc(Cl)cc1CN1CCOc2c(O)cc(-c3nc4ccccc4s3)cc2C1	nt	nt	i	nt	nt
CCOc1ccc(Nc2nc3cc(Cl)c(Cl)cc3nc2-n2nc(C)cc2C)cc1	nt	i	i	i	i
COC(=O)c1cc2n(n1)CCN(Cc1ccc(F)cc1)C2=O	i	-106	i	i	i
CN(C(=O)c1ccco1)c1nc(-c2ccc(F)cc2)cs1	i	i	i	?	i
CCC(C)c1ccc2oc(-c3ccc(NC(=O)Cn4cnc5c(=O)n(C)c(=O)n(C)c54)cc3)nc2c1 (stereo not drawn)	?	-73	i	?	?
CCCN(CCC)c1nn2c(=O)c(C(=O)NCc3cc(Br)ccc3OC)cnc2s1	nt	i	i	i	nt
CCC(=O)C1=C(c2ccc(F)cc2)N(C(=O)CC)n2cnnc2S1	nt	-82	i	?	nt
